An excerpt weighted towards active compounds, which were near 2.8% of everything screened.
IP6K1 inhibitor = Primary qHTS assay for small molecule inhibitors of Inositol hexaphosphate kinase 1 (IP6K1) | Inositol hexakisphosphate kinase 1 (Homo sapiens), Q92551 | IP6K1 kinase, ADP-Glo luminescence, 2 h; active compounds read low | activity change, % (series mostly up to about 58 µM) | 140,000 compounds, 0.81% hits; in the data active means activity change below about -25%
Target sequence (Q92551 whole entry, looked up): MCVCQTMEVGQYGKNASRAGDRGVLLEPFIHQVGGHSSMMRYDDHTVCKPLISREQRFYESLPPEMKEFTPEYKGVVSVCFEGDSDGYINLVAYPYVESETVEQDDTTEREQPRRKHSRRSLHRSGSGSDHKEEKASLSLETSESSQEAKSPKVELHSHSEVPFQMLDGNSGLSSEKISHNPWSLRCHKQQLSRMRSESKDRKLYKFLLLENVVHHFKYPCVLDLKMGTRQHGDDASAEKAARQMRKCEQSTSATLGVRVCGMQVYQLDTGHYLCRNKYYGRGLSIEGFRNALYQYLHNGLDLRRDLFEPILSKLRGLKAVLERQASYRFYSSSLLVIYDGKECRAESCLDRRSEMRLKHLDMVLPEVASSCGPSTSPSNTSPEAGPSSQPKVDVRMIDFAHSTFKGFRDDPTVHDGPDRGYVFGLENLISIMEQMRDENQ
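ADP-Glo luminescence measures ADP made by human IP6K1 during a 2 h RT reaction with ATP/IP6 (mix at 1.3 mM/130 uM); top library doses 57.5 and 19.1 uM final.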
SNCA expr inhib = Primary qHTS assay for inhibitors of alpha-synuclein gene (SNCA) expression | AID 1671194, 2021 | HEK-293 SNCA-luciferase knock-in, luminescence, 24 h | Potency, µM (highest dose often 57.2 µM), actives largely listed as inhibitors | 140,000 compounds, 0.17% hits; further: nearly all actives have a fitted effect of over 45% in size
HEK293 viab = GF-AFC viability counterscreen for inhibitors of alpha-synuclein gene (SNCA) expression. Potency, µM (top dose mostly 57.1 µM), usual class: cytotoxic. AID 1671193, 2021. HEK-293-SNCA-luc viability, GF-AFC fluorescence, 24 h. 150,000 compounds, 0.12% hits; further: nearly all actives have a fitted effect of over 30% in size
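Cytotoxicity counterscreen: after 24 h compound treatment of genome-edited SNCA-luciferase HEK-293 cells, live-cell protease substrate GF-AFC read by fluorescence after 30 min; activity scaled between DMSO (0%) and medium-only (-100%), curves Hill-fitted.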
KDM5B inh = Primary screen for KDM5B Histone Demethylases FDH-coupled qHTS; AID 1347165, 2019; Potency, µM (series often up to 57.7 µM), most hits filed as inhibitors; Lysine-specific demethylase 5B (Homo sapiens), Q9UGL1; 220,000 compounds, 2.6% hits; KDM5B demethylase, FDH-coupled NADH fluorescence (FDH is formaldehyde dehydrogenase); further: nearly all actives have a fitted effect of over 70% in size
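Inhibition is measured as reduced NADH fluorescence generation from FDH coupling to formaldehyde release. Truncated KDM5BΔAP at 200 nM final acts on H3K4me3 peptide (12.5 µM in substrate mix) in pH 7.5 HEPES buffer with Tween-20, 30 min, room temperature.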
Large screens that a line does not name were inactive. Unless noted, the call rests on the fitted dose curve; in most records, active means well fitted curve in the direction sought with a large enough effect; inconclusive means small, poorly fitted or top-dose-only effect, or another doubt; inactive means no such curve, though single readings can be large; an effect the other way counts as inactive or inconclusive.

Cc1cccc(C(=O)N2CC(=O)N(c3cccc(Cl)c3)CC2C)n1 (configuration not stated)	none
O=c1cc(N2CCOCC2)oc2c(NCC3CCOCC3)nccc12	SNCA expr inhib inconclusive, HEK293 viab inconclusive, KDM5B inh 32µM
O=C1NCC(c2ccc(Cl)cc2)Cc2[nH]c(-c3ccc(O)cc3)nc21 (configuration not stated)	HEK293 viab inconclusive, KDM5B inh 25.1µM
O=C1CSC2(C(=O)Nc3ccccc32)N1c1cc(Cl)cc(Cl)c1 (configuration not stated)	none (no result: IP6K1 inhibitor, SNCA expr inhib, HEK293 viab)
COCCN1Cc2nc(-c3cc(F)cc(F)c3)ccc2OCC1=O	none
Cc1ccc(-n2ncc3c(N4CCCCCC4)ncnc32)cc1	SNCA expr inhib 2.2µM, KDM5B inh inconclusive
CCOc1ccccc1Nc1nc(N)c(C(=O)c2ccc(CC)cc2)s1	none (no result: IP6K1 inhibitor, SNCA expr inhib, HEK293 viab)
Cc1cc(CNC(=O)c2cc(-c3ccncc3)cc3c2OCCN3C)no1	KDM5B inh inconclusive
CCOc1ccc(NC(=O)C2CC(=O)N(c3n[nH]c4cccc(F)c34)C2)cc1 (configuration not stated)	KDM5B inh 22.4µM
Cc1ccc(-c2cc(C(=O)NCc3c(C)cc(C)[nH]c3=O)c3c(c2)N(C)CCO3)cc1	KDM5B inh inconclusive
O=C(NCc1ccc(Cl)cc1)C1CC(=O)N(c2n[nH]c3cccc(F)c23)C1 (configuration not stated)	KDM5B inh 20µM
COc1ccc(C)c2sc(NC(=O)c3ccncc3)nc12	none (no result: SNCA expr inhib, KDM5B inh)
C=CCC(C)(C)NC(C)c1ccccc1 (configuration not stated)	none (no result: IP6K1 inhibitor, SNCA expr inhib, HEK293 viab)
O=C(NCC1CC1)c1ccc2c(c1)C1(CCN(CC3CC3)C1)CN2Cc1ccccc1 (configuration not stated)	KDM5B inh 28µM
Cc1ccccc1CN1Cc2nc(-c3cccc(C(N)=O)c3)ccc2OCC1=O	KDM5B inh 31.6µM
CN1CCOc2nc(-c3cccc(OC(F)(F)F)c3)ncc2C1=O	none
O=C(NCc1ccc(F)cc1)c1nc(-c2ccc(Cl)cc2Cl)c2cnccn12	SNCA expr inhib inconclusive, KDM5B inh 56µM
CN(CC1CCOCC1)S(=O)(=O)Cc1cccc(Cl)c1	none
CCOC(=O)C(C)Oc1cccn2c(=O)c(-c3cc(C)n(-c4ccc(Cl)cc4)n3)c(C)nc12 (configuration not stated)	KDM5B inh 22µM
CC1(C(=O)NCCN2CCOCC2)CCCc2cnc(NCc3ccccc3)nc21 (configuration not stated)	KDM5B inh 35.5µM
CCc1ccc(CNC(=O)c2cc3c(N4CCSCC4)nc(C)cn3n2)cc1	KDM5B inh 32µM
Cc1ccccc1CN1Cc2nc(-c3c(C)noc3C)ccc2OCC1=O	KDM5B inh 35.5µM
O=C(NCc1cccs1)c1nc(-c2ccc(F)cc2)c2cnccn12	KDM5B inh 40µM
CC(=O)N1CCC2(CC1)CN(Cc1ccncc1)Cc1ccccc1O2	SNCA expr inhib inconclusive, KDM5B inh 56µM
Cc1cc(C(=O)N2C[C@@H](COCC3CC3)[C@H](c3ccccn3)C2)n[nH]1	none
O=C1COc2ccc(-c3ccccc3)nc2CN1Cc1ccccc1	none
COc1ccc(-c2cn3c(n2)CO[C@@H](CNS(C)(=O)=O)C3)cc1	KDM5B inh inconclusive
CN1CC(=O)N(C2CCNC2)Cc2c(NCC3CC3)ncnc21 (configuration not stated)	KDM5B inh 89.1µM
CCCn1cc2c3c(cccc31)CN(C(=O)Cc1ccc(OC)cc1)CC2	KDM5B inh inconclusive
CC1(C)CC[C@]2(C(=O)O[C@@H]3O[C@H](CO)[C@@H](O)[C@H](O)[C@H]3O)[C@H](O)C[C@]3(C)C(=CCC4[C@@]5(C)CC[C@H](O[C@@H]6OC[C@@H](O)[C@H](O)[C@H]6O)[C@@](C)(C(=O)O)C5CC[C@]43C)[C@@H]2C1 (some centres not stated)	none (no result: SNCA expr inhib, KDM5B inh)
